This note sets out measurements from PubChem BioAssay AID1489 (National Center for Advancing Translational Sciences (NCATS), 2009).

Results filed as inconclusive are left out. The source made the active and inactive calls. Calls follow the shape of the dose curve; as a rule, active = well fitted antagonist curve with a large enough effect in the main read-out, with a control signal flat; inconclusive = small, poorly fitted or top-dose-only effect; inactive = no such curve, though single readings can be large or run the other way.

The target in the assay is Neuropeptide S receptor (Homo sapiens) (UniProt Q6W5P4). The assay can be described thus: Confirmation Concentration-Response Assay for Antagonists of the Neuropeptide S Receptor: Calcium Signal Transduction. The note with it: CHO-NPSR cells, NPS-induced calcium flux, FDSS; series mostly up to 19.3 µM. The text has this: NIH Chemical Genomics Center [NCGC] NIH Molecular Libraries Probe Production centers Network [MLPCN] MLPCN Grant: X01-DA026210-01 Assay Submitter (PI): Heilig, Markus Alexander NCGC Assay Overview: Neuropeptide S receptor (NPSR), previously known as GPR154, is a recently de-orphanized G protein coupled receptor. Its endogenous ligand is the 20 amino acids peptide Neuropeptide S (NPS). […] NPS and its receptor are found in various tissues. Specifically they are highly expressed in brain areas that have been implicated in modulation of arousal, stress and anxiety. Central administration of NPS in mice produces an unusual profile of activity by inducing wakefulness and arousal, while at the same time suppressing anxiety. Therefore, NPSR may represent a novel drug target for the treatment of sleep and anxiety disorders. To identify NPSR antagonists, we developed a cell-based assay with transfected NPS receptor. NPS can stimulate the production of cAMP as well as release intracellular calcium in Chinese hamster ovary cells stably expressing NPS receptor. This change in intracellular calcium can be detected using a calcium indicator dye on a calcium imaging plate reader system (FDSS).
Sequence of Neuropeptide S receptor (Homo sapiens) (Q6W5P4 whole entry, looked up): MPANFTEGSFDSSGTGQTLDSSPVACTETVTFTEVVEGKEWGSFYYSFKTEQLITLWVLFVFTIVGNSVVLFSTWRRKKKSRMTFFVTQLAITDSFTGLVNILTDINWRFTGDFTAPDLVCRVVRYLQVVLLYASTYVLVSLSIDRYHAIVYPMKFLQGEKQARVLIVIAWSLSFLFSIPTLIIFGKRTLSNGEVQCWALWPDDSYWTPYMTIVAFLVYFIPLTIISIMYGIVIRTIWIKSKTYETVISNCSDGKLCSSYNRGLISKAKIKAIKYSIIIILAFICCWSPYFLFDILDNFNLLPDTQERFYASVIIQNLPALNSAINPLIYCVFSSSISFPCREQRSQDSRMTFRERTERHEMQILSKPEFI
NCGC Assay Protocol Summary: A Chinese hamster ovary (CHO) cell line stably expressing the NPS receptor (CHO-NPSR) was obtained from Dr. Heilig lab at NIAAA and maintained in F-12 Kaighn's media (Invitrogen, Carlsbad, CA, 21127) supplemented with 10 % FBS, 100 units/ml penicillin, 100 ug/ml streptomycin and 250 ug/ml geneticin at 37C, 5% CO2 in a humidified atmosphere. Before the assay, aliquots of cells were frozen and stored at -135C. The assay was performed on a FDSS-7000 kinetic plate reader in 1536-well format. For both agonist (1-220s) and antagonist (221-400s) phases, the maximums of kinetic fluorescence responses were converted separately into text files using the instrument's software data export utility. Data for agonist response were normalized to the controls for basal activity (DMSO only) and 100% activation (NPS). […] AC50 values were determined from concentration-response data modeled with the standard Hill equation. NPS 1536-well FDSS assay protocol: (1) Frozen CHO-NPSR cells were thaw, washed once with fresh media and resuspended in F-12 Kaighn's media supplemented with 10 % FBS, 100 units/ml penicillin and 100 ug/ml streptomycin. Cells were plated at 3 ul/well (1200 cells) to black, clear-bottom, tissue-culture treated 1536-well plates, and then cultured at 37C, 5 % CO2 for 16 to 30 hours. (2) Add 3 ul of calcium dye (from High Performance PBX Calcium Assay Kit, BD Biosciences). The calcium dye was prepared according to the manufactory's instruction. (3) Incubation at 37C, 5 % CO2 for 60 to 120 min. (4) Load plates to FDSS-7000. The following steps were performed on FDSS-7000. (5) Record fluorescent background (Ex 480 nm, Em 520-560 nm) for 10 s. (6) Add 23 nl/well of compound in DMSO solution. The final titration for each compound was between 0.6 nM and 46 uM. Record agonist response for 210 s. (7) Add 2 ul of stimulation reagent (1X HBSS buffer, 0.1% BSA, 60 nM NPS). Record antagonist response for 140 s. Keywords: MLSMR, MLPCN, NIH Roadmap, qHTS, NCGC, NPS, Neuropeptide S Antagonists
On the technique in general: Calcium flux is commonly read through the fluorescence of an indicator in the cells.
As for `CNc1ccc2oc(C[C@H]3O[C@@]4(CC[C@H]3C)O[C@H]([C@H](C)C(=O)c3ccc[nH]3)[C@H](C)C[C@H]4C)nc2c1C(=O)O`, the Potency is 15.8 nM (active).

In the case of `Cc1c(P(=S)(c2ccccc2)c2ccccc2)[n+]2ccccc2n1C`, the Potency is 200 nM (active).

For the molecule `C[C@H]1CCCC(=O)CCCCCc2cc(O)cc(O)c2C(=O)O1`, the Potency result was “inactive”.

Consider `CCOC(=O)c1c(-n2c(C)cc(C=C3C(=O)NC(=S)NC3=O)c2C)sc2c1CCCC2`, for which the Potency was 2000 nM (active).

As to `Cc1cccc(N2C(=O)NC(=O)/C(=C\c3cnn(-c4ccccc4)c3)C2=O)c1`, the Potency was 10000 nM (active).

In the case of `CC(=O)Nc1cc([As](=O)(O)O)ccc1O`, the Potency entry was “inactive”.

With `Cc1cc(C=C2C(=O)NC(=S)NC2=O)c(C)n1-c1ccc2c(c1)OCO2`, the Potency is 12600 nM (active).

Take `C=C1C(=O)O[C@@H]2C[C@@H](C)[C@@H]3C=CC(=O)[C@@]3(C)[C@@H](OC(=O)CC(=O)O[C@H]3[C@@H]4C(=C)C(=O)O[C@@H]4C[C@@H](C)[C@@H]4C=CC(=O)[C@]43C)[C@H]12`: the Potency is 89.1 nM (active).

As to `C=CCN1C(=O)/C(=C/c2cccs2)C(=O)NC1=S`, the Potency was 11200 nM (active).

With `C=C(C=O)C[C@@H]1C[C@H](O)C2OC3C[C@]4(C)OC5/C=C\CC6OC7C(CC=CCC6OC5CCCC4OC3CC2O1)OC1CC2OC3CC(=O)OC3C[C@@H](C)C[C@@]2(C)OC1C[C@@H]7C` (stereo not given in full), the Potency was 501 nM (active).
